According to PubChem BioAssay AID1159580 (chemical genetic matrix, 2015):
Values joined by “and” are separate entries in the source; they are usually repeats but may differ in a detail not shown here. Identical values can stand only once. Screen size: about 5,500 compounds; about 2,000 (36%) were called active. Roughly 18% stayed inconclusive and do not appear here. Cut-off read from the data, not from the text of the source: active = normalized growth mostly below about 0.91 (no sharp cut-off); inconclusive = no clear call, values can overlap the other calls; inactive = mostly above about 0.92. This is one part of the list.

Experiment: chemical genetic growth profiling, strain panel (AID 1159580);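 note: tested at 20 µM; growth read once vehicle control cultures reached saturation at 30 °C; 1 = growth at the plate median or of vehicle wells; lower values mean less growth of the strain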
Details: S. cerevisiae deletion strains, growth OD

Measured: normalized growth

CCCC(=O)Nc1ccc(OCC(O)CNC(C)C)c(C(C)=O)c1 (stereo unspecified)
inactive: locus YAL013W, strain DEP1, stronger effect = lower value 1.02 | locus YAL021C, strain ccr4, stronger effect = lower value 1 | locus YAL026C, strain drs2, stronger effect = lower value 1.03 | locus YAL030W, strain snc1, stronger effect = lower value 1.02 | locus YBL061C, strain skt5, stronger effect = lower value 1.02 | locus YBR009C, strain hhf1, stronger effect = lower value 1 | locus YBR021W, strain FUR4, stronger effect = lower value 1.02 | locus YBR023C, strain chs3, stronger effect = lower value 1.02 | locus YBR171W, strain sec66, stronger effect = lower value 1.02 | locus YBR229C, strain ROT2, stronger effect = lower value 1.01 | locus YBR231C, strain swc5, stronger effect = lower value 1.04 | locus YBR279W, strain paf1, stronger effect = lower value 1.02 | locus YCL011C, strain gbp2, stronger effect = lower value 1.03 | locus YCL016C, strain dcc1, stronger effect = lower value 1.03 | locus YCL029C, strain bik1, stronger effect = lower value 1.02 | locus YCL069W, strain vba3, stronger effect = lower value 1.02 | locus YCR088W, strain abp1, stronger effect = lower value 1.01 | locus YDL005C, strain med2, stronger effect = lower value 1.01 | locus YDL035C, strain GPR1, stronger effect = lower value 1.02 | locus YDL040C, strain nat1, stronger effect = lower value 1 | locus YDL074C, strain BRE1, stronger effect = lower value 1.05 | locus YDL101C, strain DUN1, stronger effect = lower value 1.02 | locus YDL134C, strain PPH21, stronger effect = lower value 1.01 | locus YDL185W, strain tfp1, stronger effect = lower value 1.02 | locus YDL192W, strain arf1, stronger effect = lower value 1.02 | locus YDR001C, strain nth1, stronger effect = lower value 1.02 | locus YDR069C, strain doa4, stronger effect = lower value 1.01 | locus YDR101C, strain arx1, stronger effect = lower value 1.01 | locus YDR137W, strain rgp1, stronger effect = lower value 1.01 | locus YDR150W, strain NUM1, stronger effect = lower value 1.02 | locus YDR159W, strain sac3, stronger effect = lower value 0.984 | locus YDR162C, strain NBP2, stronger effect = lower value 1.01 | locus YDR195W, strain ref2 0.999 | locus YDR297W, strain sur2, stronger effect = lower value 1.01 | locus YDR318W, strain mcm21, stronger effect = lower value 1.02 | locus YDR334W, strain swr1, stronger effect = lower value 1.01 | locus YDR335W, strain msn5, stronger effect = lower value 1.01 | locus YDR388W, stronger effect = lower value 1.01 | locus YDR392W, strain spt3, stronger effect = lower value 0.995 | locus YDR502C, strain sam2, stronger effect = lower value 1.02 | locus YEL003W, strain gim4, stronger effect = lower value 1.02 | locus YEL037C, strain rad23, stronger effect = lower value 1.02 | locus YEL061C, strain CIN8 (second series), stronger effect = lower value 1.04 | locus YEL061C, strain CIN8, stronger effect = lower value 1.01 | locus YER015W, strain faa2, stronger effect = lower value 1.01 | locus YER016W, strain bim1, stronger effect = lower value 1.03 | locus YER110C, stronger effect = lower value 1.02 | locus YER111C, strain swi4, stronger effect = lower value 1.01 | locus YER155C, strain BEM2 (second series), stronger effect = lower value 0.985 | locus YER155C, strain BEM2, stronger effect = lower value 1.02 | locus YER167W, strain BCK2, stronger effect = lower value 1.04 | locus YFR010W, strain ubp6, stronger effect = lower value 1.01 | locus YGL078C, strain dbp3, stronger effect = lower value 1.01 | locus YGL086W, strain mad1, stronger effect = lower value 0.996 | locus YGL167C, strain pmr1, stronger effect = lower value 1.02 | locus YGL173C, strain kem1, stronger effect = lower value 1.02 | locus YGL227W, strain vid30, stronger effect = lower value 1.03 | locus YGL240W, strain doc1, stronger effect = lower value 0.984 | locus YGL248W, strain PDE1, stronger effect = lower value 1.01 | locus YGL253W, strain hxk2, stronger effect = lower value 1.01 | locus YGR078C, strain PAC10, stronger effect = lower value 1.03 | locus YGR135W, strain pre9, stronger effect = lower value 1.02 | locus YGR229C, strain SMI1, stronger effect = lower value 1.03 | locus YGR252W, strain gcn5, stronger effect = lower value 0.965 | locus YHR013C, strain ard1, stronger effect = lower value 1.02 | locus YHR027C, strain rpn1, stronger effect = lower value 1.02 | locus YHR030C, strain SLT2, stronger effect = lower value 1.01 and 1.04 | locus YHR079C, strain IRE1 (second series), stronger effect = lower value 1.02 | locus YHR079C, strain IRE1, stronger effect = lower value 1.01 | locus YHR094C, strain hxt1, stronger effect = lower value 1.01 | locus YHR129C, strain ARP1, stronger effect = lower value 1.01 | locus YHR142W, strain chs7, stronger effect = lower value 1.04 | locus YHR200W, strain rpn10, stronger effect = lower value 1.02 | locus YIL066C, strain RNR3, stronger effect = lower value 1.02 | locus YIL073C, strain SPO22, stronger effect = lower value 1.05 | locus YIL125W, strain kgd1, stronger effect = lower value 1.01 | locus YIR030C, strain dcg1, stronger effect = lower value 1.02 | locus YJL092W, strain hpr5, stronger effect = lower value 1.01 | locus YJL095W, strain BCK1 (second series), stronger effect = lower value 1.02 | locus YJL095W, strain BCK1, stronger effect = lower value 1.03 and 1.01 | locus YJL115W, strain asf1, stronger effect = lower value 1.01 | locus YJL129C, strain trk1, stronger effect = lower value 1.01 | locus YJL134W, strain LCB3, stronger effect = lower value 1.01 | locus YJL154C, strain vps35, stronger effect = lower value 1.01 | locus YJL164C, strain tpk1, stronger effect = lower value 0.999 | locus YJL166W, strain qcr8, stronger effect = lower value 1.01 | locus YJL168C, strain set2, stronger effect = lower value 1.02 | locus YJL187C, strain SWE1 (second series), stronger effect = lower value 1.02 | locus YJL187C, strain SWE1, stronger effect = lower value 1.02 | locus YJR043C, strain POL32, stronger effect = lower value 1.05 | locus YJR066W, strain TOR1, stronger effect = lower value 0.957
